Records with an inconclusive call do not appear. Active and inactive are the calls of the source. Calls come from the whole dose curve; as a rule, active = well fitted cell-killing curve with a large enough effect in the repeat runs; inconclusive = weak or mixed curves; inactive = flat fitted curve, though single readings scatter.
Experiment: qHTS assay to identify small molecule antagonists of the TGF-beta/Smad signaling pathway - cell viability counter screen (AID 1346824); note: nearly all actives have a fitted effect of over 50% in size
Conditions: SBE-bla HEK293T viability, CellTiter-Glo luminescence; series mostly up to 76.8 µM; viability change, negative = cytotoxic: at the top concentration
Text: U.S. Tox21 Program National Center for Advancing Translational Sciences [NCATS] NIH Chemical Genomics Center [NCGC] U.S. Environmental Protection Agency [EPA] National Institutes of Environmental Health Sciences [NIEHS] National Toxicology Program [NTP] U.S. Food and Drug Administration [FDA] Tox21 Assay Overview: Transforming growth factor beta (TGF-beta) superfamily consists of a large number of structurally related dimeric proteins that act as hormones or local mediators in regulating a wide range of biological functions. This superfamily includes TGF-betas themselves, the bone morphogenetic proteins (BMPs) and the activins. These ligands induce oligomerization of serine/threonine receptor kinases and phosphorylate the cytoplasmic signaling molecules of Smad protein family. CellSensor SBE-bla HEK 293T cell line (Life Technologies, Carlsbad, CA), responsive to TGF-beta was used to screen Tox21 10K compound library for identification of agonists/antagonists of the Smad signaling pathway. This cell line contains a beta-lactamase reporter gene under control of the Smad binding element (SBE) stably integrated into HEK 293T cells. Also cytotoxicity of the compounds was tested in parallel by measuring the cell viability using CellTiter-Glo assay system in the same wells.
Tox21 Assay Protocol Summary: SBE-bla HEK 293T cells were dispensed at 4,000/well in 5 uL of assay medium into black wall/clear-bottom 1536-well plates using a Multidrop Combi (ThermoFisher Scientific, Waltham, MA) dispenser. After the assay plates were incubated at 37 C and 5% CO2 for an overnight, 23 nL of compounds dissolved in DMSO, positive controls or DMSO only was transferred to the assay plate by a Pintool station (Kalypsys, San Diego, CA). Compound transfer was followed by the addition of 1 uL of 0.25 ng/mL TGF-beta1 or assay buffer using two separate tips of Flying Reagent Dispenser (FRD, Aurora Discovery, San Diego, CA). The assay plates were incubated at 37 C and 5% CO2 for 5 hr. One uL of LiveBLAzer B/G FRET substrate (Life Technologies) was added using a Flying Reagent Dispenser (FRD, Aurora Discovery, San Diego, CA) and the plates were incubated at room temperature for 2 hr. Fluorescence intensity (405 nm excitation, 460 nm and 530 nm emissions) was measured using an Envision plate reader (PerkinElmer, Shelton, CT). For cytotoxicity read, 4 uL of CellTiter-Glo reagent (Promega Corporation, Madison, WI) was added to each well of the assay plates using FRD. After 30 min incubation at room temperature, the luminescence intensity was measured using ViewLux plate reader (PerkinElmer).
% is set by controls: 0 for no effect and ±100 for the full control effect; potency is the fitted concentration of half-maximal effect.

Which viability change, negative = cytotoxic does the source give for `Nc1c(Br)cc(Br)c2c1C(=O)c1ccccc1C2=O` here?
The viability change, negative = cytotoxic was 4.07% [at 15.8 µM] (inactive).

With `ClCc1ccccc1Cl` as the compound, how does the “viability change, negative = cytotoxic” value read?
Its value is 6.52% (inactive).

For `C=CC(C)(CCC=C(C)C)OC(=O)c1ccccc1N` (stereo not given), which “viability change, negative = cytotoxic” value is on record?
Its value is -0.171% (inactive).

With `CCCN(CCC)c1c([N+](=O)[O-])cc(C(C)C)cc1[N+](=O)[O-]` as the compound, how does the “viability change, negative = cytotoxic” value read?
Its value is 0.772% (inactive).

For `CCCCCCCCCCCCN=C(N)N`, which viability change, negative = cytotoxic is on record?
Its viability change, negative = cytotoxic is -21.8% [at 2.72 µM] (inactive).

For `COP(=O)(OC)OC(Br)C(Cl)(Cl)Br` (stereo not given), which Potency is on record?
The Potency was “inactive”.

For `Cc1cccc(C)c1NC1=NCCCS1`, which “viability change, negative = cytotoxic” value is on record?
Its value is 2.07% [at 35.3 µM] (inactive).

With `O=C([O-])c1ccccn1.O=C([O-])c1ccccn1.O=C([O-])c1ccccn1.[Cr+3]` as the compound, how does the “viability change, negative = cytotoxic” value read?
The value was -8.56% (inactive).

With `C=CCOCC1CO1` (stereo not given) as the compound, how does the “viability change, negative = cytotoxic” value read?
The value was 19.5% (inactive).

With `CCOP(=O)(SC(C)CC)N1CCSC1=O` (stereo not given) as the compound, how does the “viability change, negative = cytotoxic” value read?
The value was -10.4% (inactive).

For `CCCC1CCCCN1` (stereo not given), which “viability change, negative = cytotoxic” value is on record?
The value was -2.88% [at 35.3 µM] (inactive).

Which “viability change, negative = cytotoxic” value does the source give for `Nc1ccccc1C(=O)OCC(O)CO` (stereo not given) here?
The value was -8.69% [at 35.3 µM] (inactive).

For `O=C(O)C(Cl)(Cl)Br`, which “viability change, negative = cytotoxic” value is on record?
Its value is -9.42% (inactive).

With `CCCC[P+](CC)(CCCC)CCCC` (tested in a mixture with another compound) as the compound, how does the “viability change, negative = cytotoxic” value read?
The value was -3.49% (inactive).

For `O=C(O)CCCOc1ccc(Cl)cc1Cl`, which Potency is on record?
The Potency was “inactive”.

With `Cc1ncc(C[n+]2csc(CCO)c2C)c(N)n1` as the compound, how does the “viability change, negative = cytotoxic” value read?
The value was 2.58% (inactive).

For `COC(=O)C1(O)c2ccccc2-c2ccccc21`, which “viability change, negative = cytotoxic” value is on record?
The value was 10.8% (inactive).

With `COC1CC(=C(c2cccs2)c2cccs2)C[N+](C)(C)C1` (stereo not given) as the compound, how does the “viability change, negative = cytotoxic” value read?
Its value is 4.63% [at 35.3 µM] (inactive).

Which Potency does the source give for `Nc1cccc2ccccc12` here?
Its Potency is “inactive”.

For `CCCC[N+](CCCC)(CCCC)CCCC`, which “viability change, negative = cytotoxic” value is on record?
The value was -15.5% (inactive).

Which “viability change, negative = cytotoxic” value does the source give for `CCCCCBr` here?
The value was 11.5% (inactive).

For `CC[N+]1(C)CCCC(OC(=O)C(O)(c2ccccc2)c2ccccc2)C1` (stereo not given), which “viability change, negative = cytotoxic” value is on record?
Its value is 6.37% [at 35.3 µM] (inactive).

With `CCCCCCCCCCCC[N+](C)(C)CCOc1ccccc1` as the compound, how does the Potency read?
The Potency was 43.7 µM (active).

Which “viability change, negative = cytotoxic” value does the source give for `CCOP(=S)(OCC)Oc1ccc(S(C)=O)cc1` (stereo not given) here?
The value was 0.623% (inactive).

With `CCC(C)(C)c1ccc(O)c(C(C)(C)CC)c1` as the compound, how does the “viability change, negative = cytotoxic” value read?
Its value is -26.6% (inactive).

With `CC(C)(C)NCC(O)c1ccccc1Cl` (stereo not given) as the compound, how does the “viability change, negative = cytotoxic” value read?
The value was 9.21% [at 35.3 µM] (inactive).

Which “viability change, negative = cytotoxic” value does the source give for `CC(O)CN1CCN(CC(=O)[O-])CCN(CC(=O)[O-])CCN(CC(=O)[O-])CC1.[Gd+3]` (stereo not given) here?
Its value is 1.43% [at 35.3 µM] (inactive).

For `Cc1nc(N(C)C)nc(OC(=O)N(C)C)c1C`, which “viability change, negative = cytotoxic” value is on record?
Its value is -1.53% (inactive).

For `O=C(O)C(O)C(O)C(=O)O` (stereo not given), which “viability change, negative = cytotoxic” value is on record?
Its value is 2.48% (inactive).

Which “viability change, negative = cytotoxic” value does the source give for `O=C(O)c1cc(I)cc(I)c1I` here?
Its value is 1.16% (inactive).

Which “viability change, negative = cytotoxic” value does the source give for `CN1CC[C@]23c4c5ccc(O)c4O[C@H]2[C@@H](O)CC[C@H]3[C@H]1C5` here?
The value was -2.92% (inactive).

With `O=C(O)C(F)(F)C(F)(F)C(F)(F)C(F)(F)C(F)(F)F` as the compound, how does the “viability change, negative = cytotoxic” value read?
Its value is -0.801% (inactive).

Which Potency does the source give for `CC(C)c1ccc(OP(=O)(Oc2ccc(C(C)C)cc2)Oc2ccc(C(C)C)cc2)cc1` here?
Its Potency is “inactive”.

With `CC(CC(C(N)=O)(c1ccccc1)c1ccccc1)N(C)C` (stereo not given) as the compound, how does the “viability change, negative = cytotoxic” value read?
Its value is 14.2% [at 35.3 µM] (inactive).

With `CC(Cc1ccccc1)NCc1ccccc1Cl` (stereo not given) as the compound, how does the “viability change, negative = cytotoxic” value read?
The value was -1.85% [at 35.3 µM] (inactive).

For `COc1ccccc1N1CCNCC1`, which “viability change, negative = cytotoxic” value is on record?
Its value is 1.95% [at 35.3 µM] (inactive).

With `C[C@H]1O[C@H](OC2[C@@H](O)[C@@H](O)C(O)[C@H](O)[C@H]2O)[C@@H](N)C[C@@H]1N=C(N)C(=O)O` (stereo not given in full) as the compound, how does the “viability change, negative = cytotoxic” value read?
The value was 16.7% (inactive).

With `C[N+](C)(C)CCOC(=O)C(O)(c1ccccc1)c1ccccc1` as the compound, how does the “viability change, negative = cytotoxic” value read?
Its value is 5.36% [at 35.3 µM] (inactive).

For `Cc1nc2ccccc2c(=O)n1-c1ccccc1Cl`, which “viability change, negative = cytotoxic” value is on record?
Its value is -5.72% (inactive).

With `CN1C[C@H](C(=O)N[C@]2(C)O[C@@]3(O)[C@@H]4CCCN4C(=O)[C@H](Cc4ccccc4)N3C2=O)C=C2c3cccc4[nH]cc(c34)C[C@H]21` as the compound, how does the Potency read?
The Potency was “inactive”.

From PubChem BioAssay (Tox21)
